Shown are actives, neighbours in structure and some others; about 4% of the full set was active somewhere.
TROY NFkB inh = inhibitors of TROY-driven NF-kB signaling, primary screen, Q293 LMP1-TROYcd cells, NF-kB luciferase, uHTS; actives 0.98% (n = 360,000); Q293 LMP1-TROYcd NF-kB luciferase reporter, 4 h; inhibition, % at 10 µM;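 active means compounds whose plate-normalised and pattern-corrected inhibition of the luciferase reporter signal at the single screening dose is 50% or more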
MITF TRPM1 inh = inhibitors of MITF-dependent TRPM1 promoter reporter, primary screen, cell-based, SK-MEL-5, single point, luciferase | SK-MEL-5 TRPM1 promoter luciferase, 24 h | inhibition, % at 12.5 µM | actives 0.83% (n = 330,000) | AID 488899, 2010;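 active means mean inhibition across replicates of 60% or more, whatever share of single replicates reaches that level; inconclusive means some that reach 60%, reason not given; inactive means mean inhibition across replicates below 60%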
TWEAK Fn14 block = inhibitors of TWEAK-Fn14 signaling, primary screen, luciferase reporter cells, uHTS | TWEAK-stimulated Fn14 reporter cells, luciferase luminescence, 8 h | inhibition, % at 10 µM | actives 2% (n = 360,000) | AID 1159606, 2016; in the data active means inhibition above about 50%
LMP1 NFkB inh = EBV LMP1-driven NF-kappaB luciferase reporter inhibitors, primary screen, cell-based, luminescence, single point. inhibition, % at 12.5 µM. LMP1-induced NF-kappaB luciferase reporter cells. actives 0.69% (n = 350,000); in the data active means inhibition above about 41%; inconclusive means no clear call, values can overlap the other calls;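 further: 0% = neutral control wells and 100% = reference inhibitor control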
Peg3 promoter = Peg3 promoter-driven luciferase inhibitors, primary screen, cell-based, HeLa, luciferase luminescence; HeLa PEG-Prom luciferase reporter, overnight; actives 1.7% (n = 360,000); inhibition, % at 20 µM;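 active means inhibition of at least 50% at 20 µM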
HIF-2a inh = HIF-2a reporter inhibitors, primary screen, luminescence, 786-0 RCC cells; 786-0 RCC cells HIF-2a reporter, luciferase luminescence, overnight; actives 0.72% (n = 360,000); inhibition, % at 18.8 µM; AID 624352, 2012;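 active means inhibition of the luminescence signal of 40% or more relative to plate controls, in a single-dose primary screen at 18.75 µM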
Active calls of the source: *; ? = inconclusive; . = no result given.

SMILES	TROY NFkB inh	MITF TRPM1 inh	TWEAK Fn14 block	LMP1 NFkB inh	Peg3 promoter	HIF-2a inh
COc1ccc(Cl)cc1NC(=O)C/C(C)=N/NC(=O)c1ccccc1[N+](=O)[O-]	-4	-5	-4	25	17	12
Cc1cc(O)c(C(=O)/C=C/c2cccc([N+](=O)[O-])c2)c(=O)o1	-2	13	-19	-6	-1	-2
COc1ccc(-c2csc(NC(=O)c3ccccc3NS(=O)(=O)c3ccc(C)cc3)n2)cc1	70*	6	93*	5	55*	1
CC1(C)Nc2ccccc2C(=O)N1c1ccccc1	-20	-40	-9	62*	-39	-118
O=C(/C=C/c1ccc2c(c1)OCO2)Nc1nc(-c2ccccc2)cs1	62*	14	88*	7	-71	-128
COc1ccc(-c2nc(-c3cccnc3)no2)cc1OC	-31	-57	84*	-7	-193	-186
CCC(=O)NC(=S)Nc1ccccc1C(F)(F)F	5	-4	-2	73*	-7	-3
Cc1cc(=O)[nH]c(Nc2ccccc2C)n1	-5	10	5	2	11	13
CNC(=O)c1ccc(C)c(NC(=O)C2=C(C)OCCS2)c1	-16	-2	-2	6	-1	18
CCn1c(SC(C)C)nnc1-c1c[nH]c2ccccc12	-10	-6	3	84*	-52	-41
NC(=O)c1cc(S(=O)(=O)Nc2ccc(OC(F)(F)F)cc2)cs1	14	1	14	-5	17	11
CCN(CC(=O)Nc1ccc(NC(C)=O)cc1)C(=O)c1ccc(COc2ccc(C(C)(C)C)cc2)cc1	33	11	53*	23	-96	-9
NC(=O)c1c(-c2ccc(Cl)cc2Cl)csc1NC(=O)Cc1ccccc1	20	-12	76*	11	-20	-21
COc1cc(O)c(C(=O)/C=C/c2ccccc2)c(OC)c1	-9	.	74*	-2	61*	-41
COCCNc1nc(Oc2cncc(Cl)c2)c2sccc2n1	27	.	50*	.	17	8
Cc1ccc(NC(=O)CSc2nc3ccccc3c3nc(CCn4cncc4C)nn23)c(C)c1	-12	-14	-13	-4	96*	6
O=C(Cc1ccccc1)NCC(=O)N/N=C/c1ccc([N+](=O)[O-])s1	-2	83*	0	0	33	6
CC(=O)Oc1c(C)cc(Cl)cc1C(=O)Nc1ccc([N+](=O)[O-])cc1Cl	45	53	88*	36	-13	-157
COc1ccc(C2c3[nH]c4ccccc4c3C[C@H]3C(=O)N(c4ccccc4C(=O)N4CCC(C(=O)O)CC4)C(=O)N23)cc1 (stereo not given in full)	-4	16	2	-7	14	8
COC(=O)c1ccc2c(=O)n(CCCCCC(=O)N3CCN(c4ccccc4)CC3)c(=O)[nH]c2c1	41	8	48	-1	47	3
COCCN(CC(=O)Nc1ccccc1C(F)(F)F)C(=O)/C=C/c1ccc2ccccc2n1	-10	16	8	3	-9	-4
CC(=O)c1ccc2c(c1)CC1(C2)Cc2cc3c(cc2C1)C(=O)CC3 (stereo not given)	51*	-8	57*	5	-52	-27
O=C(CNC(=O)c1ccccc1F)NCc1cccnc1	-10	-1	2	-1	5	-2
CCOc1cc(/C=N/Nc2nc(-c3cccs3)c(NC(C)=O)s2)ccc1O	0	-9	-29	-10	-8	2
CC1CCc2nc(NC(=O)C3COc4ccccc4O3)sc2C1 (stereo not given)	82*	31	96*	40	-13	-1
SMILES	TROY NFkB inh	MITF TRPM1 inh	TWEAK Fn14 block	LMP1 NFkB inh	Peg3 promoter	HIF-2a inh
COc1ccc2c(c1OC)C(=O)OC2	-5	.	-4	0	-3	14
COCCNC(=O)CSC1=N/C(=C/c2ccc(Cl)c(Cl)c2)C(=O)N1c1ccccc1F	23	-5	57*	-3	34	-22
CN(Cc1ccccc1)C(=O)c1ccc(NC(=O)Cc2ccc(NC(=O)C3CCCN(S(=O)(=O)c4cccc([N+](=O)[O-])c4)C3)cc2)cc1 (stereo not given)	-13	22	16	5	9	-4
Cc1nn(-c2ccccc2)c(C)c1/C=N/NC(=O)c1cc(-c2ccc(Cl)s2)[nH]n1	13	9	59*	22	43	-34
O=C(CSc1c2c(nc3cc(Cl)ccc13)CCCC2)NCCCN1CCOCC1	30	16	4	2	8	9
Cc1c(C=O)c2ccccn2c1C(=O)c1ccccc1Cl	2	7	0	53*	26	25
CC(NC(N)=O)C(=O)Nc1ccc(Cl)c(S(=O)(=O)Nc2ccc(Cl)cc2)c1 (stereo not given)	-18	-6	11	-1	3	11
O=C(Nc1ccc(Cl)cc1)c1ccc(CN2CCc3ccccc3C2)cc1	-29	-5	20	-7	-205	-199
CCn1c(SCC(=O)Nc2ccc3c(c2)OCO3)nnc1C(C)C	-15	10	-34	0	-30	0
O=S(=O)(Nc1ccc(O)c2ccccc12)c1cccs1	28	58	82*	-1	21	13
CSc1nnc(NC(=O)c2nc(S(=O)(=O)Cc3ccccc3)ncc2Cl)s1	26	68*	98*	8	105*	3
Cc1cc(C)nc(CCNC(=O)c2cc(COc3ccc(F)cc3Cl)on2)n1	76*	3	-21	-8	-1	-4
Cc1ccc(-n2c(SCC(=O)N3CCCCC3)nc(O)c(Cc3ccccc3)c2=O)cc1	9	4	-4	3	-5	3
CCn1nc(C)cc1C(=O)NC1CCCc2c1cnn2-c1ccc(C)c(C)c1 (stereo not given)	56*	35	35	18	18	-4
O=C1NC(Cc2ccc(O)cc2)c2nc3cc(Cl)ccc3c(=O)n2-c2cc3ccccc3cc21 (stereo not given)	13	.	41	-46	57*	-20
CCOC(=O)c1c(C)[nH]c(C(=O)OCC(=O)Nc2cc(Cl)ccc2OC)c1C	18	11	-15	-1	39	9
Cc1ccc(C(=O)NCCN2CCC(n3c(=O)[nH]c4ccccc43)CC2)cc1F	-15	.	-3	.	.	-1
CCN(CC)CCCNC(=O)CCC(=O)NNc1nc2ccccc2c2nc(C)nn12	-26	8	13	3	9	17

Assay outcomes: PubChem BioAssay, several laboratories
